# Sampled rows, rich in hits. Any-hit rate of the full collection: about 8.7%.
# Vaccinia Venus: qHTS for Stage-Specific Inhibitors of Vaccinia Orthopoxvirus: Venus Reporter Primary qHTS; Vaccinia virus Venus reporter expression, fluorescence; Potency, µM (doses to about 36.5 µM), without a hit: top-dose activity change, negative = inhibition, actives largely listed as inhibitors; 330,000 compounds, 0.46% hits; AID 720580, 2013; calls by dose curve; tested in A549 cells; further: nearly all actives have a fitted effect of over 30% in size
# AMA1-RON2 inh: qHTS for Inhibitors of AMA1-RON; Towards Development of Antimalarial Drug Lead: Primary Screen. Potency, µM (series often up to 58.2 µM), for the others: at the top dose activity change, negative = inhibition, most hits filed as inhibitors. Plasmodium falciparum AMA1 (3D7) - RON2 peptide interaction. AlphaScreen AMA1-biotinylated RON2 peptide binding. 360,000 compounds, 0.2% hits;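 further: 0% = vehicle wells and -100% = peptide control; nearly all actives have a fitted effect of over 45% in size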
#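 AMA1 (3D7) with his tag at 25 nM final met compounds first, then biotinylated RON2 peptide at 25 nM; detection used donor plus acceptor beads, 10 µg/mL apiece, read by AlphaScreen after 30 min at room temperature.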
# Vaccinia mCherry: qHTS for Stage-Specific Inhibitors of Vaccinia Orthopoxvirus: mCherry Reporter Primary qHTS | 310,000 compounds, 0.63% hits | Potency, µM (doses to about 36.5 µM), inactives show top-dose activity change, negative = inhibition, hits mostly inhibitors | Vaccinia virus mCherry reporter infection, fluorescence | AID 720579, 2013; calls by dose curve; tested in A549 cells; further: nearly all actives have a fitted effect of over 35% in size
# Pf growth 96h: Primary qHTS for delayed death inhibitors of the malarial parasite plastid, 96 hour incubation; 320,000 compounds, 6.9% hits; Potency, µM (doses to about 28.7 µM), for inactives: at the top dose activity change, negative = inhibition, most hits filed as inhibitors; P. falciparum luciferase reporter growth, 96 h
#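 Readout is luminescence from an integrated firefly luciferase in P. falciparum. Red cells, 2% hematocrit and 0.05% parasitemia final, were cultured with compound through two parasite generations (96 hours) at 37 C, 5% CO2.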
# Pf growth 48h: Primary qHTS for delayed death inhibitors of the malarial parasite plastid, 48 hour incubation; P. falciparum luciferase growth in erythrocytes, 48 h; Potency, µM (series often up to 28.7 µM), for the others: top-dose activity change, negative = inhibition, actives largely listed as inhibitors; 310,000 compounds, 5.9% hits
#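 Luminescence readout; reporter = integrated firefly luciferase in P. falciparum. RBC culture at 2% hematocrit, 0.1% parasitemia final, 37 C/5% CO2; decreased signal taken as growth inhibition.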
# Active calls of the source: *; i = inactive; ? = inconclusive; nt = no result shown; [ ] = remark or other dose. Unless noted, the call rests on the fitted dose curve; in most records, active means well fitted curve in the direction sought with a large enough effect; inconclusive means small, poorly fitted or top-dose-only effect, or another doubt; inactive means no such curve, though single readings can be large; an effect the other way counts as inactive or inconclusive. Unless noted, on the % scale 0 is the no-effect control and ±100 the full control effect; potency means the concentration at half of the fitted maximal effect.
SMILES,Vaccinia Venus,AMA1-RON2 inh,Vaccinia mCherry,Pf growth 96h,Pf growth 48h
CCCCNC(=O)C(CC)(ONc1ccccc1C(F)(F)F)c1ccccc1OC (stereo not given),-11.9%,?,-22.2%,?,10.4µM*
CN(CC(=O)Nc1cccc(S(=O)(=O)NC2=NCCCCC2)c1)Cc1ccc(C(C)(C)C)cc1,-22.0%,-18.5%,i,?,?
CCOc1cc(-c2c(C#N)c(N)nc3c2CCCC3C)ccc1O (stereo not given),-26.7%,-0.6%,?,2.94µM*,-23.6%
CC(C)CCNC(=O)C(c1ccncc1)N(C(=O)Cn1nnc(-c2ccc(F)cc2)n1)c1ccccc1F (stereo not given),-9.9%,-16.1%,-6.0%,6.57µM*,?
O=C(Nc1cc(=O)[nH]c2nc(-c3ccc(Cl)cc3)nn12)c1ccccc1,-9.1%,1.5%,-14.9%,0.329µM*,0.586µM*
COCCn1c(SCC(=O)N(C)C2CCS(=O)(=O)C2)nc2ccccc2c1=O (stereo not given),-8.3%,-3.1%,-6.3%,13.9%,-2.1%
COc1ccc(N2C(=O)C3C(c4ccc(OC)cc4O)NC(Cc4ccccc4)(C(=O)O)C3C2=O)cc1 (stereo not given),-8.8%,111.7%,-4.6%,82.5%[5.75 µM],2.4%
Cc1cc(N2CCN(C)CC2)nc2ccc(NC(=S)NCCN3CCc4ccccc4C3)cc12,nt,-14.0%,nt,?,9.28µM*
COc1ccc(NC(=O)CNc2cc(C)ccc2C)cc1S(=O)(=O)N1CCOCC1,nt,-3.1%,nt,14.7µM*,?
CN1CCN(c2ncnc3scc(-c4ccccc4Cl)c23)CC1,-8.0%,-4.0%,?,5.86µM*,?
O=C1N(Cc2cccc(Cl)c2)C[C@@H]2C[C@@H](c3ccsc3)N3CCC[C@@]123,7.8%,-3.7%,-8.5%,5.2%,8.28µM*
CC1=C(C(=O)NCc2ccccc2Cl)C2(CCCCCC2)OC1=O,-3.4%,nt,i,nt,nt
CCOC(=O)Cn1c2c(c(=N)c3ccccc31)CCC2,-8.5%,-0.8%,nt,0.37µM*,?
Cc1ccc(NC(=O)CCSc2nc(-c3ccco3)cc(C(F)(F)F)n2)cc1F,-6.2%,nt,-10.6%,nt,nt
CCOC(=O)C1=C(C)Nc2nnnn2C1c1ccc(OC)c(Br)c1 (stereo not given),2.3%,-3.8%,12.7%,11.7µM*,?
CCN(CC)S(=O)(=O)c1ccc(N2CCOCC2)c(NC(=O)c2cnccn2)c1,-6.5%,11.0%,-7.3%,11.7µM*,8.28µM*
Clc1ccc(SCc2cn3ccsc3n2)cc1,-12.0%,9.3%,-0.3%,10.4µM*,-19.6%
Cc1ccccc1C(=O)Nc1nnc(S(=O)(=O)N(C)Cc2ccc(Cl)cc2)s1,-6.4%,nt,-11.7%,nt,nt
CN(C)S(=O)(=O)c1cccc(-c2nn(-c3ccccc3)cc2/C=C(/C#N)C(=O)NCc2ccco2)c1,-15.9%,17.8%,-3.9%,?,-0.1%
CCCc1nc([N+](=O)[O-])c(S(=O)(=O)c2ccccc2)n1CC(C)C,?,7.3%,?,11.7µM*,9.28µM*
CCCNC(=O)C1CCC(Cn2c(=O)c3sccc3n(Cc3cccc(OC)c3)c2=O)CC1 (stereo not given),-14.9%,nt,-18.6%,nt,nt
CCOC(=O)N1CCN(S(=O)(=O)c2ccc(C(=O)N(CCCN(C)C)c3nc4ccc(Cl)cc4s3)cc2)CC1,nt,-5.0%,nt,-0.6%,?
CC(C)(C)c1ccccc1NC(=O)c1cc(-c2ccncc2)nc2ccccc12,0.0%,-16.8%,-4.2%,nt,nt
CCN(CC#CCC(O)(c1ccccc1)c1ccccc1)C(C)C,-24.0%,-4.3%,-29.9%,?,8.28µM*
CC1(C)CC(=O)C2=C(C1)NC1=C(C(=O)c3ccccc31)C2c1cccnc1 (stereo not given),nt,-3.9%,nt,12.2%,-23.2%
Cc1ccc(Cl)cc1N1CCN(c2ncnc3onc(C)c23)CC1,-27.9%,nt,-4.1%,nt,nt
COC(=O)N1C(=O)[C@](c2ccccc2)(C2CCCC2)N1C(=O)OC,-27.9%,-2.8%,-27.1%,-8.3%,17.5%
CCCCCCCCC[n+]1cccc2c3ccccc3ccc21,11.2µM*,1.2%,nt,35.3%,0.165µM*
Clc1ccc2ncnc(NCc3ccc4c(c3)OCO4)c2c1,-6.6%[60.7 µM],nt,-13.6%[60.7 µM],nt,nt

# Screening data deposited in PubChem by National Center for Advancing Translational Sciences (NCATS).
